The full data set covers some 7,900 targets. This sample favours those with a hit. About 0.6% of all pairs of compound and target were hits. Unmarked numbers belong to inactive results.
Columns and labels:
Test in all cases: log2 fold change, soluble protein after heating vs DMSO (PISA); higher = thermal stabilisation; K562 cells, 10 uM, 30 min; active = over 0.2 and 3.5 SD of the protein, either way, in both replicates (recomputed)
erlotinib = compound: C#Cc1cccc(Nc2ncnc3cc(OCCOC)c(OCCOC)cc23)c1 [erlotinib]
Outline: (§1)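 Aliquots of K562 cells (2×10^6 cells/mL) treated with 10 μM compound for 30 min were heated for 3 min over 48°C-58°C. After pooling and extraction in PBS with 0.5% NP-40 at 4°C, soluble protein from a 21,000xg, 90 min spin was quantified by TMTpro 16plex LC-MS/MS with channel sums equalised. Thermal stability is expressed against control samples, from duplicates, as a log2 fold change.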

[1] = compound: C/C(=N\NC(=O)C1=CC(=CC=C1)S(=O)(=O)N2CCOCC2)/C3=C(C=CC(=C3)Cl)O
Outline: as §1

[2] = compound: C1=CC(=C(C=C1Cl)C2=NC3=NC=CN=C3C(=N2)NC4=CC=NC=C4)F
Outline: as §1

[3] = compound: C1=CC(=CC=C1C2=NC3=C(N2)C=C(C=C3)C(=O)N)OC4=CC=C(C=C4)Cl
Outline: as §1

[4] = compound: C1=CC2=C(C=CC(=C2)/C=C\3/C(=O)NC(=NCC4=CC=CS4)S3)N=C1
Outline: as §1

[5] = compound: C1=CC2=NC=CN=C2C=C1/C=C/3\C(=O)NC(=O)S3
Outline: as §1

[6] = compound: C1=CC=C2C(=C1)C3=NNC4=CC=CC(=C43)C2=O
Outline: as §1

[7] = compound: C1CCN(C1)C(=O)NC2=CC=CC(=C2)NC3=NC=C(C(=N3)NCCC4=CN=CN4)Br
Outline: as §1

[8] = compound: C1CN(CCC1(CC2=CC=C(C=C2)Cl)N)C3=NC=NC4=C3C=CN4
Outline: as §1

IRAK-1-4 Inhibitor I = compound: C1COCCN1CCN2C3=CC=CC=C3N=C2NC(=O)C4=CC(=CC=C4)[N+](=O)[O-] [IRAK-1-4 Inhibitor I]
Outline: as §1

ibrutinib = compound: C=CC(=O)N1CCC[C@@H](n2nc(-c3ccc(Oc4ccccc4)cc3)c3c(N)ncnc32)C1 [ibrutinib]
Outline: as §1

[9] = compound: CC(=O)c1cnc2ccc(-c3cc(Cl)c(O)c(Cl)c3)nc2c1N[C@H]1CC[C@H](CN(C)C)CC1
Outline: as §1

[10] = compound: CC(C)(O)CC(=O)NCCn1ccc2ncnc(Nc3ccc(Oc4cccc(C(F)(F)F)c4)c(Cl)c3)c21
Outline: as §1

[11] = compound: CC(C)C1=C2N=C(C=C(N2N=C1)NCC3=CC=CC=C3)NCCCCCCN
Outline: as §1

pinometostat = compound: CC(C)N(C[C@H]1O[C@@H](n2cnc3c(N)ncnc32)[C@H](O)[C@@H]1O)[C@H]1C[C@@H](CCc2nc3cc(C(C)(C)C)ccc3[nH]2)C1 [pinometostat]
Outline: as §1

[12] = compound: CC1=C(C(CC(=O)N1)C2=CC=C(C=C2)C(F)(F)F)C(=O)NC3=C(C=C4C(=C3)C=NN4)F
Outline: as §1

[13] = compound: CC1=C(C2=C(C=C1)C(=O)C3=CC=CC=C3N2CCCN)C
Outline: as §1

[14] = compound: C1=CC=C(C=C1)C2=NC(=C(N2)C3=CC=NC=C3)C4=CC(=C(C=C4)Cl)O
Outline: as §1

ralimetinib = compound: CC(C)(C)Cn1c(N)nc2ccc(-c3[nH]c(C(C)(C)C)nc3-c3ccc(F)cc3)nc21 [ralimetinib]
Outline: as §1

[15] = compound: CC(C)C[C@@H](C=O)NC(=O)[C@H](CC(C)C)NC(=O)[C@H](CC(C)C)NC(=O)OCc1ccccc1
Outline: as §1

Sequence of UniProt Q14157 (Q14157 whole entry, looked up): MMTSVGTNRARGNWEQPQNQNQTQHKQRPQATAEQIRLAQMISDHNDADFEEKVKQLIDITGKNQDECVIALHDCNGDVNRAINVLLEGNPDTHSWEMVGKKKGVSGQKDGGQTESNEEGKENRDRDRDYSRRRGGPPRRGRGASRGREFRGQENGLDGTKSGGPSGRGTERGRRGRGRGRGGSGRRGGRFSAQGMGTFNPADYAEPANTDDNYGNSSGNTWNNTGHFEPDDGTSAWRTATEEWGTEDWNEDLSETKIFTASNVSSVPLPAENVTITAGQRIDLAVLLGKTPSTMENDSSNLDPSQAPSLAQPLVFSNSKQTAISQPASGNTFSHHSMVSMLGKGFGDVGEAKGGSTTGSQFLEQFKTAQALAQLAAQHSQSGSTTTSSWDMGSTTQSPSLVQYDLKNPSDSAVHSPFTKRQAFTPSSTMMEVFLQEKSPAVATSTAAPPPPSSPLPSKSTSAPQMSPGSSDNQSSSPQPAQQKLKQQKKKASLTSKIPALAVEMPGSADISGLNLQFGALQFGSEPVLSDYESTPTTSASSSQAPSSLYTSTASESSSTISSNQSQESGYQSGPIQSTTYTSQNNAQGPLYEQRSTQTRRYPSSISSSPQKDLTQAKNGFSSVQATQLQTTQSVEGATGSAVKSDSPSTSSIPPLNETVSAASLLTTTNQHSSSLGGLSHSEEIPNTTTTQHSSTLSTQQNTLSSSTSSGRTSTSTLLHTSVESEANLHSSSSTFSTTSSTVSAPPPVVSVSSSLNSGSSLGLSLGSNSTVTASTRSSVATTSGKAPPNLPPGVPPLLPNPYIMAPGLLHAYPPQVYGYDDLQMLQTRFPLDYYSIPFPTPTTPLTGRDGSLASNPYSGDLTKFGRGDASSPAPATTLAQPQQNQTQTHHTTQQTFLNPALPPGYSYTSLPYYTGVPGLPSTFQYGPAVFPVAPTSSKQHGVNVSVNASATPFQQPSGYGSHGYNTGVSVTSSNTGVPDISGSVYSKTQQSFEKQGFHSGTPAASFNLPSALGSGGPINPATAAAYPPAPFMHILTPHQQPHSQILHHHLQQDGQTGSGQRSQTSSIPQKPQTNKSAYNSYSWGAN
Sequence of UniProt Q96K49 (Q96K49 whole entry, looked up): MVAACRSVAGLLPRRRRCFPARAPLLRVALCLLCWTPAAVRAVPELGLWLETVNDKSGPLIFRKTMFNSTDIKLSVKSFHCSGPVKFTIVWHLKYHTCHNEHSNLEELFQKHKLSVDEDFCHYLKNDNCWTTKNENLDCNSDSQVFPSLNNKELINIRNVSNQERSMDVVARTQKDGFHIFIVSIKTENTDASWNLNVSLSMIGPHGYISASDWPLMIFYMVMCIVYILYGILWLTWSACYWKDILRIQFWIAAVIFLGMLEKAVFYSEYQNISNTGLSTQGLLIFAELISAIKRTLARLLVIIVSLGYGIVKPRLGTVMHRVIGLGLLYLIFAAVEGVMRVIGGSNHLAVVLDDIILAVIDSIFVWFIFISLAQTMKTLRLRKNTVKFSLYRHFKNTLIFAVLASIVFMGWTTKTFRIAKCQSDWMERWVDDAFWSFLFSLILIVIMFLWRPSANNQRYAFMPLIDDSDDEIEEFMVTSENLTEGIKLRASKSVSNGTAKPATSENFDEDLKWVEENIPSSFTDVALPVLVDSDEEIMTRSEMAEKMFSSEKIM
Sequence of UniProt P28908 (P28908 whole entry, looked up): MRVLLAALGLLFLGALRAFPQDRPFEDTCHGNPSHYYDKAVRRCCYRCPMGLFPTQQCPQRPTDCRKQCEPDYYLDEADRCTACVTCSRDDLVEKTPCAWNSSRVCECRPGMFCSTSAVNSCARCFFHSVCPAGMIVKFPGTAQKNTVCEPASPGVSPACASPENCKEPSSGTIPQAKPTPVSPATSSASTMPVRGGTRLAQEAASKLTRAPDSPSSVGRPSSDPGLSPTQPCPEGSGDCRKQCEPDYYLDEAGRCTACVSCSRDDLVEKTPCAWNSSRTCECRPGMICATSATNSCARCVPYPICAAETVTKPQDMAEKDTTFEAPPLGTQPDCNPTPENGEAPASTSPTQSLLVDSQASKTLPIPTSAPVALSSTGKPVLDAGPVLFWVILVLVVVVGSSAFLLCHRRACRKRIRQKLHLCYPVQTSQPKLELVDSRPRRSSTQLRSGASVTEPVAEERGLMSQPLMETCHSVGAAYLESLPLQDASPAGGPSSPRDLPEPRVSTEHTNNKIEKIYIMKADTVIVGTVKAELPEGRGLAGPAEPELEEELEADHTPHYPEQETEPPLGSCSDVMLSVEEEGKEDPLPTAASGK
Sequence of UniProt P98170 (P98170 whole entry, looked up): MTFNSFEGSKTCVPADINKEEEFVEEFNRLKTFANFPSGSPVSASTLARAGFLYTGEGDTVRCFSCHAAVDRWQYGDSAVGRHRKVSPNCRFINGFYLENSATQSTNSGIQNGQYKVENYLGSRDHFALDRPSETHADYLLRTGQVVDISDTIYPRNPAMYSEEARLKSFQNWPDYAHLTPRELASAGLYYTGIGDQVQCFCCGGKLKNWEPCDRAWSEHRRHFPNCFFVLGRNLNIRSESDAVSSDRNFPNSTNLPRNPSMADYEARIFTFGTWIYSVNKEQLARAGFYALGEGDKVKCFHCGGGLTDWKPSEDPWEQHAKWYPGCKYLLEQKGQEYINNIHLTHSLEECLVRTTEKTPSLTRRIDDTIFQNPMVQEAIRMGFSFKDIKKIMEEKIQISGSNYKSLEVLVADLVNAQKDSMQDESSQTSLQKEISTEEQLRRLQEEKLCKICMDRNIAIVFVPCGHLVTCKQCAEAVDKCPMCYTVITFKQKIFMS
Sequence of UniProt Q9BVJ6 (Q9BVJ6 whole entry, looked up): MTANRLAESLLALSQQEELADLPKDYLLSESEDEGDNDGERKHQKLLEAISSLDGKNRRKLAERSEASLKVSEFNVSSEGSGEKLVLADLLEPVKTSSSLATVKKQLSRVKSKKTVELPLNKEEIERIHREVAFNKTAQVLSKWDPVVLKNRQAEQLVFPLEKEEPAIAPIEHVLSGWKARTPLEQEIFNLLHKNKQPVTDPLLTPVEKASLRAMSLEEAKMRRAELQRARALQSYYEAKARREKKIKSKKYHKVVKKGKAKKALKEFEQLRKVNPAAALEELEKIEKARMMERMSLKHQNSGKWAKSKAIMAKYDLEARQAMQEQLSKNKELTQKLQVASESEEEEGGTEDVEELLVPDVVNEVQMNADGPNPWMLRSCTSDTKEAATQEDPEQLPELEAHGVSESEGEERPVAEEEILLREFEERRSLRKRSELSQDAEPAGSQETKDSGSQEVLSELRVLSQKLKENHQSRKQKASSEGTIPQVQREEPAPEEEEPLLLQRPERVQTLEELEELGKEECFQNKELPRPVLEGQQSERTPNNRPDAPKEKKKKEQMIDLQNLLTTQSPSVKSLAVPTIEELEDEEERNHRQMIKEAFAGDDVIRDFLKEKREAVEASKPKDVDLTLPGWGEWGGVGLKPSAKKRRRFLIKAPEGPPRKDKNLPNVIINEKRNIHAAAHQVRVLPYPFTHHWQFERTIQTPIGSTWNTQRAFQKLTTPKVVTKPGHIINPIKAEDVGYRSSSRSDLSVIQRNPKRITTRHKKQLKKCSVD
Sequence of UniProt Q8NCE0 (Q8NCE0 whole entry, looked up): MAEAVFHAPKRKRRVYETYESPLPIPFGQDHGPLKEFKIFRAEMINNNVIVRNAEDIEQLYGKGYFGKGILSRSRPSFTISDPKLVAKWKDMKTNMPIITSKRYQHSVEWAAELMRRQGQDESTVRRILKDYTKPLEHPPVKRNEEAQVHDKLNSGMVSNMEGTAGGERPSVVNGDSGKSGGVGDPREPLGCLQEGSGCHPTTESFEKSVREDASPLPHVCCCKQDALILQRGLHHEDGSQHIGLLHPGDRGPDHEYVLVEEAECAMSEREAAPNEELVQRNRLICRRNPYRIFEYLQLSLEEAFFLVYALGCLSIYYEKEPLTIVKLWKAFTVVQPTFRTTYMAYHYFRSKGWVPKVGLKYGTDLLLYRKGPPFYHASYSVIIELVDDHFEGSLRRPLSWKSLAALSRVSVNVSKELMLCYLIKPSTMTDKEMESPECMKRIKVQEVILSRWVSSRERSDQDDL
Sequence of UniProt O14773 (O14773 whole entry, looked up): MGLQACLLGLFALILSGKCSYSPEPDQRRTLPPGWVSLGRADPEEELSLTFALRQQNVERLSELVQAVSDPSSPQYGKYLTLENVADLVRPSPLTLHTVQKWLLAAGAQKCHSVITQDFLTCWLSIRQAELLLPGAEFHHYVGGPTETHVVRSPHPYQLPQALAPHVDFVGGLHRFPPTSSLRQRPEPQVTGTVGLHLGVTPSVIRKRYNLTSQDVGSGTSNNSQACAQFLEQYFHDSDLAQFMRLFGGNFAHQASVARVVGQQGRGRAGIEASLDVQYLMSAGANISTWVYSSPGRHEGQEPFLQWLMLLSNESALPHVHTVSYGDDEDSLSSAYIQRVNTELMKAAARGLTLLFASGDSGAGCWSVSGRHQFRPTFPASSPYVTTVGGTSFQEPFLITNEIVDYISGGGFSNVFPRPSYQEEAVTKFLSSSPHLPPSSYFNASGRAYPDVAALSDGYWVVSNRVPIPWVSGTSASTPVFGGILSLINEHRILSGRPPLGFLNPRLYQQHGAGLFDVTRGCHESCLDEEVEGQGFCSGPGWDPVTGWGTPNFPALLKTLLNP
Sequence of UniProt Q9NUM4 (Q9NUM4 whole entry, looked up): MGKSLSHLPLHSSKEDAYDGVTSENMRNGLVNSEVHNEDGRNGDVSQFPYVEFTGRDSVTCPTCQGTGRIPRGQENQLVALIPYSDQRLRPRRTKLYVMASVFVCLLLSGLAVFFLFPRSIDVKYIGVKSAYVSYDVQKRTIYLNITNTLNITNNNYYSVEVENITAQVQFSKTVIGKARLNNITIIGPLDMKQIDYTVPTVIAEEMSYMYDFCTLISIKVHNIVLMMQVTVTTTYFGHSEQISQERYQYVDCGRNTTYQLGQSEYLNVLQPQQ
Sequence of UniProt P61960 (P61960 whole entry, looked up): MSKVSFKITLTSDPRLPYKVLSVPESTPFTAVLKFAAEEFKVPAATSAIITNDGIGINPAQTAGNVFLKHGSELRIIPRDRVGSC

Target | log2 fold change (erlotinib) | log2 fold change [1] | log2 fold change [2] | log2 fold change [3] | log2 fold change [4] | log2 fold change [5] | log2 fold change [6] | log2 fold change [7] | log2 fold change [8] | log2 fold change (IRAK-1-4 Inhibitor I) | log2 fold change (ibrutinib) | log2 fold change [9] | log2 fold change [10] | log2 fold change [11] | log2 fold change (pinometostat) | log2 fold change [12] | log2 fold change [13] | log2 fold change [14] | log2 fold change (ralimetinib) | log2 fold change [15]
TMEM106B (UniProt Q9NUM4) | 0.007 | 0.028 | -0.047 | 0.031 | 0.051 | -0.002 | 0.003 | -0.064 | 0.15 | 0.056 | 0.029 | 0.043 | 0.043 | -0.092 | 0.085 | 0.026 | -0.027 |  |  | 
XRCC1 (UniProt P18887) | 0.036 | -0.392 | 0.04 | 0.046 | 0.304 |  | 0.042 | 0.043 | 0.117 | 0.13 |  | 0.027 | -0.368 | -0.066 | 0.41 |  | -0.047 | -0.035 | -0.115 | 0.432
VDAC1 (UniProt P21796) | -0.006 | 0 | 0.039 | -0.003 | -0.023 | 0.006 | 0.005 | 0.006 | 0.067 | 0.07 |  | 0.02 | 0.021 | 0.058 | -0.032 | -0.009 | -0.016 | -0.004 | -0.035 | -0.039
WDR37 isoform 2 (UniProt Q9Y2I8) | 0.039 | 0.006 | -0.097 | 0.012 | -0.026 | -0.204 | -0.144 | 0.01 | -0.088 | 0.144 | -0.06 | -0.39 (active) | -0.118 | -0.011 | -0.029 | -0.015 | 0.144 | 0.006 | -0.063 | 0.126
UBA1 (UniProt P22314) | 0.1 | 0.166 | 0.074 | -0.024 | 0.114 | -0.004 | 0.023 | -0.034 | -0.175 | -0.145 | -0.058 | -0.047 | -0.15 | -0.363 (active) | 0.019 | 0.023 | 0.336 | 0.065 | 0.068 | -0.055
TPP1 (UniProt O14773) | 0.013 | 0.009 | 0.059 | -0.015 | -0.007 | 0.024 | -0.014 | -0.012 | -0.017 | -0.007 | -0.01 | -0.006 | 0.059 | -0.492 (active) | -0.052 | 0.025 | -0.009 | 0.034 | -0.025 | 0.043
XIAP (UniProt P98170) | 0.166 | 0.062 | 0.1 | -0.002 | 0.075 | -0.018 | -0.002 | -0.024 | 0.065 |  | -0.076 | -0.105 | -0.157 | -0.05 |  | 0 | -0.002 |  |  | 
TNFRSF8 (UniProt P28908) | 0.009 | 0.017 | -0.015 | 0.006 | -0.109 | 0.024 | -0.061 | -0.046 | 0.05 | 0.056 | 0.046 | 0.005 | 0.016 | 0.219 (active) | -0.01 | 0.003 | -0.022 | -0.062 | -0.143 | 0.074
TMEM87B (UniProt Q96K49) | 0.035 | 0.059 | -0.069 | 0.013 | 0.003 | 0.055 | -0.143 | -0.06 | 0.047 | 0.139 | -0.084 | -0.046 | -0.204 | -0.39 (active) | 0.065 | 0.057 | 0.029 | 0.009 | -0.086 | -0.007
UBAP2L isoform 5 (UniProt Q14157) | 0.057 | -0.005 | 0.005 | 0 | 0.013 | 0.015 | -0.03 | -0.007 | 0.026 | 0.053 | 0.04 | 0.017 | 0.003 | 0.053 | -0.032 | 0.009 | 0.068 | -0.029 | -0.007 | -0.012
TSEN2 (UniProt Q8NCE0) | 0.08 | -0.001 | -0.016 | 0.029 | 0.041 | 0.098 | 0.023 | -0.04 | 0.061 | 0.073 | -0.022 | -0.116 | -0.127 | 0.033 | 0.004 | 0.055 | 0.027 | 0.023 | -0.034 | -0.001
VDAC1 (UniProt C9JI87) | 0.277 | -0.05 | 0.095 | -0.01 | 0.13 | 0.124 | -0.04 |  |  |  |  | -0.091 | -0.052 | 0.009 |  | 0.21 |  | 0.091 | -0.506 | -0.013
USO1 isoform 2 (UniProt O60763) | -0.008 | 0.046 | 0.051 | -0.028 | -0.049 | 0.059 | -0.028 | 0.033 | -0.014 | 0.05 | -0.025 | 0.066 | -0.061 | -0.108 | 0.008 | -0.011 | -0.005 | 0.004 | 0.004 | -0.01
TSC2 (UniProt P49815) | 0.276 | -0.047 | -0.104 | -0.297 | -0.025 | -0.135 | 0.063 | -0.001 | 0.199 | -0.045 | 0.028 | 0.05 | -0.001 | 0.103 | 0.085 |  | 0.105 | 0.06 | 0.091 | 0.056
USP34 (UniProt Q70CQ2) | 0.065 | 0.074 | 0.026 | -0.02 | 0.145 | -0.013 | -0.043 | 0.015 | -0.086 | 0.005 | -0.091 | -0.033 | -0.14 | -0.114 | 0.079 | -0.04 | -0.176 | 0.027 | -0.017 | -0.016
UTP14A (UniProt Q9BVJ6) | -0.142 | -0.15 | -0.301 | 0.06 | -0.075 | -0.005 | -0.045 | 0.006 | -0.155 | -0.13 | -0.026 | 0.088 | 0.007 | -0.113 | 0.262 | 0.065 | -0.708 (active) | -0.06 | 0.11 | 0.154
UFM1 isoform 2 (UniProt P61960) | -0.132 | 0.108 | 0.06 | 0.14 | 0.07 | 0.032 | -0.003 | 0.08 | 0.004 |  | 0.025 | 0.052 | 0.018 | -0.013 |  | 0.026 | 0.035 |  |  | 

— the supplement of paper PMC10849652
